Measured values from PubChem BioAssay (NCATS).
Unmarked numbers belong to inactive results. Inconclusive results are not listed. A call without a number means that no potency is given here. Active and inactive are the calls of the source. Calls come from the whole dose curve; as a rule, active = well fitted curve in the direction sought with a large enough effect; inconclusive = small, poorly fitted or top-dose-only effect, or another doubt; inactive = no such curve, though single readings can be large; an effect the other way counts as inactive or inconclusive.

Test system: not listed separately
Assay: Primary fluorescence-based thiol-reactive (MSTI) qHTS assay for identification of artifact compounds. (AID 1845221);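 note: thiol-reactive compounds lower the probe fluorescence signal; nearly all actives have a fitted effect of over 65% in size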
Settings: MSTI thiol-reactivity probe, 1 h; series mostly up to 53.8 µM
Summary of the method: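 Curve-fitted percent inhibition (4-parameter Hill) derived from fluorescence, Ex 525/Em 598 nm, scaled with Acetyl-MSTI and MSTI; 1 h incubation at room temperature.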

Compound | Potency | activity change, negative = thiol reactive
C/C=C1/C[N+](C)([O-])C2Cc3c([nH]c4ccccc34)C(=O)CC1C2C(=O)OC (stereo unspecified) | inactive | 
COc1cc(-c2ccc(O)cc2)c(OC)c(O)c1C1=CC(=O)OC1CC(=O)O (stereo unspecified) | inactive | 
COC(=O)C(CC1(O)c2ccccc2N2C(=O)C(CC(C)C)NC21)n1cnc2ccccc2c1=O (stereo unspecified) | inactive | 
Cc1ccc(COC(=O)N2CC[C@@H](CNc3ncccn3)[C@@H](F)C2)cc1 | inactive | 
COc1cccc(Cn2ncc3c4sc(S(C)=O)cc4n(C)c3c2=O)c1 (stereo unspecified) | inactive | 
CN1C(=O)N(c2cc(Cl)cc(Cl)c2)C(=O)[C@@]1(C)Cc1ccc(Br)cc1 | inactive | 
CC1(C)CC[C@]2(C(=O)O)CC[C@]3(C)C(=CCC4[C@@]5(C)CC[C@H](O[C@@H]6O[C@H](C(=O)O)[C@@H](O)[C@H](O)[C@H]6O)C(C)(C)C5CC[C@]43C)C2C1 (stereo partly specified) | inactive | 
C[C@@H]1C(=O)O[C@H](C)[C@H]1C[C@@H](O)[C@](C)(O)[C@H]1CC[C@@]2(O)C3=CC(=O)[C@@H]4C[C@@H](O)[C@@H](O)C[C@]4(C)C3CC[C@]12C (stereo partly specified) | inactive | 
O=C(O)CC1CCC(c2ccc(-c3ccc(Nc4ccc(C(F)(F)F)nc4)cn3)cc2)CC1 (stereo unspecified) | inactive | 
CC(=C\C(C)O)/C=C(\C)C(=O)CC1CC(CC(N)=O)CC(=O)O1 (stereo unspecified) | inactive | 
COc1ccc(CCC(=O)O)c(O[C@@H]2O[C@H](CO)[C@@H](O)[C@H](O)[C@H]2O)c1 | inactive | 
C[C@@H]1O[C@@H](O[C@H]2[C@H](OC(=O)[C@]34CCC(C)(C)C[C@H]3C3=CCC5[C@@]6(C)C[C@@H](O)[C@@H](O)[C@@](C)(CO)C6[C@H](O)C[C@@]5(C)[C@]3(C)CC4)OC[C@H](O)[C@@H]2O)[C@H](O)[C@H](O)[C@H]1O[C@@H]1OC[C@@H](O)[C@H](O[C@H]2O[C@H](C)[C@@H](O)[C@H](O)[C@@H]2O)[C@H]1O (stereo partly specified) |  | 381% [at 11.5 µM]

Test system: Nanoluciferase (engineered Oplophorus gracilirostris luciferase)
Assay: Primary Nanoluciferase (NLuc) qHTS assay for identification of artifact compounds. (AID 1845222);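 note: NLuc secreted into diluted conditioned medium of S16 cells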
Settings: NLuc-conditioned medium, Nano-Glo luminescence, 5 min; series mostly up to 54.1 µM
Summary of the method: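 qHTS format, against NLuc in S16 cell-conditioned medium. Nano-Glo substrate 1:100 was added after 15 min at room temperature. Luminescence was taken after a further 5 min.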

Compound | Potency | activity, negative = inhibition
COC(=O)C(CC1CCCC1)c1ccc(S(C)(=O)=O)cc1 (stereo unspecified) | inactive | 
CC(C)/C=C1/NC(=O)C(C(C)C)n2c1nc1c(O)cccc1c2=O (stereo unspecified) | inactive | 
O=C(O)/C=C/c1ccc(O[C@@H]2O[C@H](CO)[C@@H](O)[C@H](O)[C@H]2O)cc1 | inactive | 
CC1CCCCCCCc2cc(O)cc(O)c2C(=O)O1 (stereo unspecified) | inactive | 
CSC(=O)OCC1=C[C@@H]2OC(=O)C3=CO[C@@H](O[C@@H]4O[C@H](CO)[C@@H](O)[C@H](O)[C@H]4O)[C@H]1[C@@H]32 | inactive | 
C=C1C[C@]23C[C@H]1CC[C@H]2[C@]1(C)CC[C@H](O)[C@@](C)(C(=O)O)[C@H]1[C@@H]3C(=O)O | inactive | 
C[C@@H]1O[C@@H](O[C@H]2[C@H](OC(=O)[C@]34CCC(C)(C)C[C@H]3C3=CCC5[C@@]6(C)CC[C@H](O[C@@H]7O[C@H](CO[C@@H]8OC[C@H](O)[C@H](O)[C@H]8O[C@@H]8OC[C@@H](O)[C@H](O)[C@H]8O)[C@@H](O)[C@H](O)[C@H]7O)C(C)(C)C6CC[C@@]5(C)[C@]3(C)C[C@H]4O)O[C@H](CO)[C@@H](O)[C@@H]2O)[C@H](O[C@@H]2O[C@H](CO)[C@@H](O)[C@H](O)[C@H]2O)[C@H](O)[C@H]1O[C@@H]1OC[C@@H](O)[C@H](O[C@@H]2OC[C@@H](O)[C@H](O)[C@H]2O)[C@H]1O (stereo partly specified) |  | 3.87% [at 6.45 µM]
CC(C)=CCC[C@](C)(O[C@@H]1O[C@H](CO)[C@@H](O)[C@H](O)[C@H]1O)[C@H]1CC[C@]2(C)[C@@H]1[C@H](O)CC1[C@@]3(C)CC[C@H](O)C(C)(C)C3[C@@H](O[C@@H]3O[C@H](CO)[C@@H](O)[C@H](O)[C@H]3O[C@@H]3O[C@@H](C)[C@H](O)[C@@H](O)[C@H]3O)C[C@]12C (stereo partly specified) |  | 4.23% [at 11.6 µM]
CC(C)(O)/C=C/C(=O)[C@](C)(O)[C@H]1[C@H](O)C[C@@]2(C)[C@@H]3CC=C4[C@@H](C=C(O[C@@H]5O[C@H](CO)[C@@H](O)[C@H](O)[C@H]5O)C(=O)C4(C)C)[C@]3(C)C(=O)C[C@]12C | inactive | 
C[C@H]1CCN2C[C@]34C[C@@]5(C(=O)Nc6c5ccc5c6OC=CC(C)(C)O5)C(C)(C)C3C[C@]12C(=O)N4C (stereo partly specified) | inactive | 
O=C(/C=C/c1ccc(O)c(O)c1)O[C@@H]1[C@@H](O)[C@H](OC2CCCCC2O)O[C@H](CO)[C@H]1O (stereo partly specified) | inactive | 
COc1cc(/C=C/C(=O)O[C@@H]2O[C@H](CO)[C@@H](O)[C@H](O)[C@H]2O)ccc1O | inactive | 
CC(=O)/C=C/C1(O)C(C)CC(O[C@@H]2O[C@H](CO)[C@@H](O)[C@H](O)[C@H]2O)CC1(C)C (stereo partly specified) | inactive | 
CC(=O)OC1CC2C(C)(C)C(=O)C=CC2(C)C2CC(=O)C3=C(CCC3C3=CC(O)OC3=O)C12C (stereo unspecified) | inactive | 
C=C(CCO)C(=O)OCC1OCC(OC(=O)C(=C)CCO[C@@H]2O[C@H](COC(=O)C(=C)CCO[C@@H]3O[C@H](CO)[C@@H](O)[C@H](O)[C@H]3O)[C@@H](O)[C@H](O)[C@H]2O)C(O)C1O (stereo partly specified) | inactive | 
CCC1OC(=O)C(C)CC(C)C(=O)/C(C)=C/C(C)C(=O)/C=C/C1(C)O (stereo unspecified) | inactive | 
CC(C)C1(O)C=C2C(=O)CC3C(C)(C(=O)O)CCCC3(C)C2CC1 (stereo unspecified) | inactive | 
CC(NC(=O)c1ccccc1N)C(=O)O (stereo unspecified) | inactive | 
CC(=O)/C=C/[C@H]1[C@](C)(O)[C@@H](O)[C@H](O)C2C(C)(C)CCC[C@@]21C (stereo partly specified) | inactive | 
CO[C@@H]1[C@]2(O)C(=O)N3/C=C\C(C)(C)c4[nH]c5ccccc5c4/C=C\3C(=O)N2[C@]23[C@H](CO)C(C)(C)N2c2ccccc2[C@]13O | inactive | 

Compound | Potency | activity, negative = inhibition
CC(=O)NC1C(OC2CCC3(C)C(CCC4(C)C3CC=C3C5CC(C)(C)CCC5(C(=O)O)C(O)CC34C)C2(C)C)OC(CO)C(O)C1O (stereo unspecified) | inactive | 
COC(=O)C(CC1(OC(=O)C(C)C)c2ccccc2N2C(=O)C(C)(C)N(O)C21)n1cnc2ccccc2c1=O (stereo unspecified) | inactive | 
OC[C@H]1O[C@@H](OCc2ccccc2)[C@H](O)[C@@H](O)[C@@H]1O | inactive | 
COc1cc(/C=C/C(=O)O)ccc1O[C@@H]1O[C@H](CO)[C@@H](O)[C@H](O)[C@H]1O[C@@H]1OC[C@](O)(CO)[C@H]1O | inactive | 
CC(=O)OC1(C)CC(O)C2(O)C=COC(OC3OC(CO)C(O)C(O)C3O)C12 (stereo unspecified) | inactive | 
C[C@@H]1O[C@@H](O[C@H]2[C@H](Oc3cc(O)c(C(=O)CCc4ccc(O)cc4)c(O)c3)O[C@H](CO)[C@@H](O)[C@@H]2O)[C@H](O)[C@H](O)[C@H]1O | inactive | 
CC1(C)CCC2(C(=O)O)C(O)CC3(C)C(=CCC4C5(C)CCC(OC6OC(CO)C(O)C(O)C6OC6OC(CO)C(O)C(O)C6OC6OCC(O)(CO)C6O)C(C)(C)C5CCC43C)C2C1 (stereo unspecified) |  | 1.68% [at 11.6 µM]
C/C=C1/C[N+](C)([O-])C2Cc3c([nH]c4ccccc34)C(=O)CC1C2C(=O)OC (stereo unspecified) | inactive | 
COc1cc(-c2ccc(O)cc2)c(OC)c(O)c1C1=CC(=O)OC1CC(=O)O (stereo unspecified) | inactive | 
COC(=O)C(CC1(O)c2ccccc2N2C(=O)C(CC(C)C)NC21)n1cnc2ccccc2c1=O (stereo unspecified) | inactive | 
Cc1ccc(COC(=O)N2CC[C@@H](CNc3ncccn3)[C@@H](F)C2)cc1 | inactive | 
COc1cccc(Cn2ncc3c4sc(S(C)=O)cc4n(C)c3c2=O)c1 (stereo unspecified) | inactive | 
CN1C(=O)N(c2cc(Cl)cc(Cl)c2)C(=O)[C@@]1(C)Cc1ccc(Br)cc1 | inactive | 
CC1(C)CC[C@]2(C(=O)O)CC[C@]3(C)C(=CCC4[C@@]5(C)CC[C@H](O[C@@H]6O[C@H](C(=O)O)[C@@H](O)[C@H](O)[C@H]6O)C(C)(C)C5CC[C@]43C)C2C1 (stereo partly specified) | inactive | 
C[C@@H]1C(=O)O[C@H](C)[C@H]1C[C@@H](O)[C@](C)(O)[C@H]1CC[C@@]2(O)C3=CC(=O)[C@@H]4C[C@@H](O)[C@@H](O)C[C@]4(C)C3CC[C@]12C (stereo partly specified) | inactive | 
O=C(O)CC1CCC(c2ccc(-c3ccc(Nc4ccc(C(F)(F)F)nc4)cn3)cc2)CC1 (stereo unspecified) | inactive | 
CC(=C\C(C)O)/C=C(\C)C(=O)CC1CC(CC(N)=O)CC(=O)O1 (stereo unspecified) | inactive | 
COc1ccc(CCC(=O)O)c(O[C@@H]2O[C@H](CO)[C@@H](O)[C@H](O)[C@H]2O)c1 | inactive | 
C[C@@H]1O[C@@H](O[C@H]2[C@H](OC(=O)[C@]34CCC(C)(C)C[C@H]3C3=CCC5[C@@]6(C)C[C@@H](O)[C@@H](O)[C@@](C)(CO)C6[C@H](O)C[C@@]5(C)[C@]3(C)CC4)OC[C@H](O)[C@@H]2O)[C@H](O)[C@H](O)[C@H]1O[C@@H]1OC[C@@H](O)[C@H](O[C@H]2O[C@H](C)[C@@H](O)[C@H](O)[C@@H]2O)[C@H]1O (stereo partly specified) |  | 4.47% [at 11.6 µM]
